This assay relates to Japanese medaka Glucocorticoid Receptor (GR), gene 101170451. Briefly: ATG_jmGR_EcoTox2: Attagene TRANS-FACTORIAL EcoTox-2 HepG2 Assay for Japanese medaka Glucocorticoid Receptor (GR). The protocol: ATG_EcoTox2 is a cell-based, multiplexed assay created by modifying the existing Attagene TRANS-FACTORIAL system to include a panel of nuclear receptors from some or all the following species: human (Homo sapiens), african clawed frog (Xenopus laevis), rainbow trout (Oncorhynchus mykiss), japanese medaka (Oryzias latipes), and zebrafish (Danio rerio). The ECOTOX2-FACTORIAL format uses HepG2, a human liver cell line, with measurements taken at 24 hours after chemical dosing in a 24-well plate. ATG_jmGR_EcoTox2 is one of 29 assay components calculated in the ATG_EcoTox2 assay. It is designed to make measurements of mRNA induction, a form of inducible reporter, as detected with fluorescence intensity signals by Reverse transcription polymerase chain reaction (RT-PCR) and Capillary electrophoresis technology.The assay endpoint ATG_jmGR_EcoTox2 was analyzed in the positive analysis fitting direction relative to DMSO as the negative control and baseline of activity. Using a type of inducible reporter, measures of mRNA for gain-of-signal activity can be used to understand the reporter gene at the transcription factor-level as they relate to the gene for glucocorticoid receptor. Furthermore, this assay endpoint can be referred to as a primary readout, because this assay has produced multiple assay endpoints where this one serves a reporter gene function. […]

Results filed as inconclusive are left out. Activity calls are given as the source filed them. How the source made its calls: active means hit-call score of the fitted dose curve at least 0.9, where 1 is the maximum; inconclusive means response in the unintended direction; inactive means score below 0.9.

As to `CCCCOCN(C(=O)CCl)c1c(CC)cccc1CC`, the compound was classed as inactive.

`O=P(Oc1ccccc1)(Oc1ccccc1)Oc1ccccc1`: the call was inactive.

(Values after PubChem BioAssay AID2284324 (EPA ToxCast).)
